Screen size: about 4,800 compounds; about 420 (8.8%) showed an effect of 50% or more. The sample as a whole holds a higher share of strong results than the screen did.
System: Plasmodium falciparum
Assay: Confirmatory screen in NF54 nanoGlo assay, in single point, at 2uM, 72h
Format: functional, Erythrocyte
Conditions: timepoint 72 hour

SMILES | % Inhibition [%]
CCCNC(=O)C[C@H](C)CC(=O)NCCc1ccc(OC)c(OC)c1 | 4
O=C(Nc1cc(-c2onc3c2CCCC3)cc(C(F)(F)F)c1)c1cncc(Br)c1 | 95
Cc1cc(Br)ccc1N1CC[C@@H](C(=O)NC2CC2)C1=O | 2
C[C@H](NC(=O)c1cc(C2CC2)[nH]n1)c1nccs1 | -11
C[C@H]1CNCCN1C(=O)c1coc2ccccc12 | -4
Nc1nc(C2CC(N)C2)cc(N2CCC(Oc3ccccc3Cl)CC2)n1 (stereo not drawn) | 51
COc1cccc(NC(=O)c2ccc3c(c2)N(C)[C@@H]2CCCCCN2C3=O)c1 | 5
CCc1ccc(NC(=O)[C@@H]2CCn3c(C(=O)c4ccccc4)ccc32)cc1 | 1
O=C(O)c1cc(N2CCC(Cc3ccccc3)CC2)ccc1NC(=O)C1CCC1 | -14
Cc1ccc(NS(=O)(=O)c2ccc(NC(=O)Cc3ccccc3)cc2)cc1C | 2
COc1cccc(-c2nc(C)c(C(=O)Nc3nc(C(C)C)n[nH]3)s2)c1 | 74
O=C(CN1CCCCCC1)Nc1ccc(OCc2ccccc2)cc1 | 0
CN(Cc1ccccc1)C(=O)C[C@H]1CCN(C(=O)c2cnccn2)C1 | -1
Cc1ccccc1C(=O)Cc1ncc[nH]1 | 75
Cc1cc(C)n(S(=O)(=O)c2ccc3c(c2)OCCO3)n1 | -3
c1coc(CNc2nc(Nc3cccc4ccccc34)nc3ccccc23)c1 | 20
COc1ccccc1C(=O)NC1=C(C)Nc2ncnn2[C@H]1c1c[nH]c2ccccc12 | -5
CCOc1ccc(NC(=O)Cn2cnc3c(-c4cccc(OC)c4)cn(C)c3c2=O)cc1 | -1
O=C(c1nc(-c2cccs2)cs1)N1CCN(c2ccccc2)CC1 | -15
CCOC1CC2(CCN(Cc3cc(Cl)c(OC)cc3Cl)C2)C1 (stereo not drawn) | 1
Cc1nsc(N2CCN(CC(C)O)C(C)C2)n1 (stereo not drawn) | -4
O=C(Nc1ccccc1-c1nnc[nH]1)c1ccc(F)c(Cl)c1 | -3
O=C(Nc1cccc(C(F)(F)F)c1)C(Oc1ccccc1)Oc1ccccc1 | -20
Cc1cccc(N2CCN(C(=O)c3ccc4c(c3)C(=O)N(c3cc(C)on3)C4=O)C[C@@H]2C)c1 | -3
O=C(NC(N1CCCC1=O)(C(F)(F)F)C(F)(F)F)c1ccco1 | -1
CC1(C)OCc2cc(CNc3ccc4oc(=O)[nH]c4c3)ccc2O1 | 93
COc1ccc2ccccc2c1C(=O)Nc1ccc(N2CCN(C)CC2)c(Cl)c1 | 5
CCOC(=O)N1CCN(C(=O)C2c3ccccc3C(=O)N(C3CCCCC3)C2c2ccc(OC)cc2)CC1 (stereo not drawn) | -4

— ChEMBL document CHEMBL4888484, “Replenishing the malaria drug discovery pipeline: Screening and hit evaluation of the MMV Hit Generation Library 1 (HGL1) against asexual blood stage Plasmodium falciparum ,using a nano luciferase reporter read-out” (2022)
